# Experimental data as given in PubChem BioAssay (NCATS).
# Several values for one entry are separate records, joined by “and”; a condition that tells them apart may be missing. Identical values can stand only once. Records with an inconclusive call do not appear. A call without a number means that no potency is given here. Activity calls are given as the source filed them. Calls follow the shape of the dose curve; as a rule, active = well fitted cell-killing curve with a large enough effect; inconclusive = small, poorly fitted or top-dose-only effect; inactive = no such curve, though single readings can be large or run the other way.
# Assay: qHTS of pediatric cancer cell lines to identify multiple opportunities for drug repurposing: Primary screen for Saos-2 cells (AID 1347097); also: nearly all actives have a fitted effect of over 40% in size
# Settings: Saos-2 viability, CellTiter-Glo ATP luminescence, 48 h; series mostly up to 46 µM
# Source text: Drug repurposing or repositioning has been offered as a strategy for drug development in oncology programs. This approach has special potential for childhood cancers and other rare or orphan diseases, where the expected return on new drug development has been a disincentive to pharmaceuticals. […] In this project we exploit the poly-pharmacology of drugs to discover new indications via phenotypic screening of a panel of 19 well-characterized cell lines derived from solid tumors seen in children and adolescents. The goal is to identify approved drugs with previously unrecognized anticancer properties that has the potential to reveal new mechanisms and biological processes involved in carcinogenesis or drug resistance. We employed a titration-based paradigm (quantitative high-throughput screening or qHTS), where all compounds were tested at multiple concentrations for their effect on cell viability. Concentration-response curves (CRCs) were derived directly from the primary screen, and both potency and efficacy values were used to identify compounds with robust bioactivity profiles. We screened the NIH Chemical Genomics Center (NCGC) Pharmaceutical Collection (NPC) and Mechanism Interrogation Plate (MIPE) small molecule collections of approved and investigational compounds against these cell lines; and measured metabolically active cells after 48 hours of compound treatment as a proxy for cell viability. […] Assay Submitter: Nathalia J. Martinez, National Center for Advancing Translational Sciences, National Institutes of Health, Rockville, MD, USA; email: natalia.martinez@nih.gov Shen, M et al. Quantitative high-throughput phenotypic screening of pediatric cancer cell lines identifies multiple opportunities for drug repurposing. Oncotarget 2017 Dec 19;9(4):4758-4772. PMID 29435139.
# The cells were obtained from University of North Carolina (UNC), Pediatric Preclinical Testing Program (PPT), and Coriell Institute (CI). qHTS cell viability assay: Cells were assayed in growth media at a density of 500-1,000 cells/well. Five microliters of cells were dispensed into 1,536-well, white, solid-bottom, TC-treated plates (Greiner Bio One) using a multidrop dispenser and incubated at 37 degrees C, 5% CO2, under a humidified atmosphere for 5 hours. Twenty-three nanoliters of compounds and controls (neutral control DMSO or positive control bortezomib at final concentration of 2.3 µM) were subsequently transferred by Kalypsys pintool. For primary screens, the MIPE collection was tested at 11-point dilutions (final concentrations range from 0.78 nM to 46 µM) and the NPC collection at 8-point dilutions (final concentrations range from 0.59 nM to 46 µM). Compounds tested in follow-up screens were assayed at 11-point dilutions. Cells were incubated for 48 hours, followed by addition of 3 µL of CellTiter-Glo (Promega). After a 15 min incubation at room temperature, samples were analyzed for luminescence intensity using a ViewLux High-throughput CCD imager equipped with clear filters.
# Potency is read from the fitted curve at half-maximal effect.
row,SMILES,Potency
1,CC(C)(Sc1cc(C(C)(C)C)c(O)c(C(C)(C)C)c1)Sc1cc(C(C)(C)C)c(O)c(C(C)(C)C)c1,inactive
2,Cc1oc(=O)oc1CN1CCN(c2cc3c(cc2F)c(=O)c(C(=O)O)c2n3C(C)S2)CC1 (stereo not given),inactive
3,O[C@@H](CNC[C@H](O)[C@H]1CCc2cc(F)ccc2O1)[C@@H]1CCc2cc(F)ccc2O1,26.4 µM (active)
4,CC1(C)[C@H](C(=O)O)N2C(=O)C[C@H]2S1(=O)=O,inactive
5,CN1CCCC(n2nc(Cc3ccc(Cl)cc3)c3ccccc3c2=O)CC1 (stereo not given),2.35 µM (active)
6,C[C@@H](CN1CC(=O)NC(=O)C1)N1CC(=O)NC(=O)C1,inactive
7,COc1ccccc1OCC(O)COC(N)=O (stereo not given),inactive
8,CCOC(=O)c1ccc(OC(=O)CCCCCN=C(N)N)cc1,inactive
9,Cc1cc(NS(=O)(=O)c2ccc(N)cc2)no1,inactive
10,CN(C)c1ccc(C(=C2C=CC(=[N+](C)C)C=C2)c2ccc(N(C)C)cc2)cc1,2.11 µM (active) and 418 nM (active)
11,CC1=C(C(=O)O)N2C(=O)[C@@H](NC(=O)C(N)c3ccccc3)[C@H]2SC1 (stereo not given in full),inactive
12,NC(N)=NC(N)=NCCc1ccccc1,inactive
13,CC(=O)[C@H]1CC[C@H]2[C@@H]3CC=C4C[C@@H](O)CC[C@]4(C)[C@H]3CC[C@]12C,inactive
14,Cc1nnc(NS(=O)(=O)c2ccc(N)cc2)s1,inactive
15,CC(C)OC(=O)OCOP(=O)(CO[C@H](C)Cn1cnc2c(N)ncnc21)OCOC(=O)OC(C)C,inactive
16,Cc1cccc(Nc2ccncc2S(=O)(=O)NC(=O)NC(C)C)c1,inactive
17,CCCCS(=N)(=O)CCC(N)C(=O)O (stereo not given),inactive
18,CC1=NN(c2ccccc2)C(=O)C1,inactive
19,O=C(N[C@H](CO)[C@H](O)c1ccc([N+](=O)[O-])cc1)C(Cl)Cl,inactive
20,C[C@@H]1C[C@H]2[C@@H]3CCC4=CC(=O)C=C[C@]4(C)[C@@]3(Cl)[C@@H](O)C[C@]2(C)[C@@]1(OC(=O)c1ccco1)C(=O)CCl,14.8 µM (active)

row,SMILES,Potency
1,CCCc1cc(C(N)=S)ccn1,inactive
2,COc1nc(N)nc2c1ncn2[C@@H]1O[C@H](CO)[C@@H](O)[C@@H]1O,inactive
3,COc1cnc(NS(=O)(=O)c2ccc(N)cc2)nc1,inactive
4,CCCCOc1ccc(CC(=O)NO)cc1,23.5 µM (active)
5,CC(N)C12CC3CC(CC(C3)C1)C2 (stereo not given),inactive
6,Nc1ccc(S(=O)(=O)Nc2ccccn2)cc1,inactive
7,CC(=O)Oc1ccccc1C(=O)Nc1ncc([N+](=O)[O-])s1,27 µM (active)
8,CN1CCN(c2c(F)cc3c(=O)c(C(=O)O)cn(CCF)c3c2F)CC1,inactive
9,Cc1onc(-c2ccccc2Cl)c1C(=O)N[C@@H]1C(=O)N2[C@@H]1SC(C)(C)[C@@H]2C(=O)O,inactive
10,CCN(CC)CCn1c(=O)c(Cc2ccc(OC)cc2)nc2ccccc21,inactive
11,CCCCc1oc2ccc(NS(C)(=O)=O)cc2c1C(=O)c1ccc(OCCCN(CCCC)CCCC)cc1,18.7 µM (active) and 23.7 µM (active)
12,Nc1nc(N)nc(-c2cc(Cl)ccc2Cl)n1,inactive
13,COCCCOc1cc(C[C@@H](C[C@H](N)[C@@H](O)C[C@H](C(=O)NCC(C)(C)C(N)=O)C(C)C)C(C)C)ccc1OC,inactive
14,COc1cc2nc(N3CCCN(C)CC3)nc(NC3CCN(Cc4ccccc4)CC3)c2cc1OC,7.43 µM (active)
15,C1CCC(C(CC2CCCCN2)C2CCCCC2)CC1 (stereo not given),13.3 µM (active) and 33.2 µM (active)
16,CC(C)(C)NC(=O)[C@H]1CC[C@H]2[C@@H]3CC[C@H]4NC(=O)C=C[C@]4(C)[C@H]3CC[C@]12C,14.8 µM (active)
17,COc1cc(NS(=O)(=O)c2ccc(N)cc2)nc(OC)n1,inactive
18,CC1CC2C3CCC4=CC(=O)C=C[C@]4(C)[C@@]3(F)[C@@H](O)C[C@]2(C)[C@@]1(O)C(=O)CO (stereo not given in full),inactive
19,OC(Cn1cncn1)(Cn1cncn1)c1ccc(F)cc1F,inactive
20,Nc1nc(F)nc2c1ncn2[C@@H]1O[C@H](CO)[C@@H](O)[C@@H]1O,150 nM (active) and 935 nM (active)
